# According to PubChem BioAssay (NCI):
# This is part of a sample that, as a whole, favours compounds with a hit. Of some 83,000 tested, about 20% had one in any assay.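 Growth was measured after 48 h exposure to one concentration of compound in 96-well plates. Values under 10 count as active.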 A number with no mark means an inactive call. The source made the active and inactive calls.
# System: NCI-H522 lung
# Experiment: NCI-60 one-dose screen, 48 h (100 = growth as untreated, 0 = no growth, -100 = all killed)
# Details: 10 µM
row,Compound,growth
1,C/C(CCC(=O)O)=N/Nc1ccc([N+](=O)[O-])cc1,61.2%
2,Nc1nc2c(c3ncncc13)C(c1cccc(C(F)(F)F)c1)Cc1ncncc1-2 (stereo not drawn),32.9%
3,COc1ccc(-c2nc(SCC(C)C)nc(Nc3ccc([N+](=O)[O-])cc3)c2C#N)cc1,92%
4,Cn1c2c(cc(S(=O)(=O)c3ccccc3)c1=O)CCc1c-2cnn1-c1ccc(Cl)cc1,-11.3% (active)
5,Nc1nc2c(c3cnccc13)C(c1cccc(Cl)c1)Cc1cnccc1-2 (stereo not drawn),7.88% (active)
6,CCCCCSc1ccc2nc(NC(=O)OCCC)sc2c1,29.4%
7,CCCCCSc1ccc2nc(NC(=O)OCC)sc2c1,20.8%
8,Cc1c(Cc2ccccc2)c(=O)oc2c(C)c(OCc3n[nH]c(=S)o3)ccc12,61%
9,CCOC(=O)c1c(C)oc2ncnc(Nc3ccc(C(=O)NCCc4ccccc4)cc3)c12,66.9%
10,COc1cc(/C=C/C(=O)c2ccc(F)cc2)ccc1OCCCCOc1cc2c(cc1OC)C(=O)N1CCCC1C=N2 (stereo not drawn),-61.1% (active)
11,C=C(C)[C@@H]1CC[C@]2(COC(=O)c3ccccc3C(=O)O)CC[C@]3(C)[C@H](CC[C@@H]4[C@@]5(C)CCCNC(C)(C)[C@@H]5CC[C@]43C)[C@@H]12,78.3%
12,O=C(CCCC(=O)Nc1ccc(Cn2nnc3cc(Cl)c(Cl)cc32)cc1)Nc1ccc(CN2N=NC3C=C(Cl)C(Cl)=CC32)cc1 (stereo not drawn),62.4%
13,CCS(=O)(=O)OCCO[C@H]1Cc2cc3ccc(=O)oc3cc2OC1(C)C,89.1%
